From PubChem BioAssay (EPA / NIEHS) come the findings set out here.

Molecules are shown by their SMILES. Records with an inconclusive call do not appear. Active and inactive are the calls of the source. How the source made its calls, unless noted: active means hit-call score of the fitted dose curve at least 0.9, where 1 is the maximum; inconclusive means response in the unintended direction; inactive means score below 0.9.

Read-out in experiment [1]: Cytochrome P450 2B6 (Homo sapiens) (UniProt P20813)
The experiment is described as follows: CLD_CYP2B6_6hr: CellzDirect (CLD) Gene Expression Assay for xenobiotic metabolism (CYP2B6) at 6 hours (AID 2283677).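 Further: actives raise CYP2B6 transcript above DMSO baseline so AC50 marks an inducer.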 Put shortly: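 CYP2B6 transcript levels, read by chemiluminescent qNPA, were fitted for increase versus DMSO baseline; cultured human liver hepatocytes from two donor preparations were harvested 6 h after exposure to test chemicals at multiple concentrations.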

Read-out in experiment [2]: Cytochrome P450 2C19 (Homo sapiens) (UniProt P33261)
Kind of experiment: CLD_CYP2C19_6hr: CellzDirect (CLD) Gene Expression Assay for xenobiotic metabolism (CYP2C19) at 6 hours (AID 2283678). In outline: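 CYP2C19 transcript induction was quantified by quantitative nuclease protection assay with chemiluminescent read-out, 6 h after dosing. Cells were primary human hepatocytes from two donor preparations, given fresh dosing solutions daily in 0.2% DMSO vehicle. Activity was relative to DMSO.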

A short description of experiment [3]: CCTE_Padilla_ZF_144hpf_TERATOSCORE: (Legacy) CCTE's 144 Hour Post-fertilization zebrafish Assay Teratoscore, Padilla Lab (AID 2283679; active means hit-call score of the fitted dose curve at least 0.9, where 1 is the maximum; inactive means score below 0.9;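 on AC50: zebrafish embryos with chorions exposed by immersion from 6-8 hpf to 5 dpf with daily renewal; teratogenicity score from eye scoring of death hatching and malformations at 144 hpf; higher score means more developmental defects relative to DMSO baseline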). In outline:
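Larvae scored by eye at 144 hpf for death, hatching and malformations after a day in clean Hanks'. Before that, daily-renewed exposure at 80 uM (0.4% DMSO, 26C) from roughly 6-8 hpf through 5 dpf, 4 embryos per chemical.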

Read-out in experiment [4]: ABC Transporter (ABCB1), ABCB1 (gene 5243)
Kind of experiment: CLD_ABCB1_24hr: CellzDirect (CLD) Gene Expression Assay for ABC Transporter (ABCB1) at 24 hours (AID 2283684). In outline:
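ABCB1 mRNA induction versus 0.2% DMSO vehicle was read by qNPA chemiluminescence at 24 h. Cultured human hepatocytes from two donor preparations received daily fresh dosing, and phase-contrast cytotoxicity calls were annotated alongside the data.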

Read-out in experiment [5]: Broad substrate specificity ATP-binding cassette transporter ABCG2 (Homo sapiens) (UniProt Q9UNQ0)
The experiment is described as follows: CLD_ABCG2_24hr: CellzDirect (CLD) Gene Expression Assay for ABC Transporter (ABCG2) at 24 hours (AID 2283685). In outline:
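ABCG2 mRNA induction, read as gain of chemiluminescent signal over 0.2% DMSO, was measured by quantitative nuclease protection at 24 h. Cultured human liver hepatocytes were given fresh dosing solutions of test chemicals at several concentrations each day.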

Read-out in experiment [6]: Cytochrome P450 2B6 (Homo sapiens) (UniProt P20813)
The experiment is described as follows: CLD_CYP2B6_24hr: CellzDirect (CLD) Gene Expression Assay for xenobiotic metabolism (CYP2B6) at 24 hours (AID 2283686). Put shortly:
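qNPA chemiluminescent measurement of mRNA at 24 hours in human primary hepatocyte cultures from two donor preparations, with daily fresh dosing and 0.2% DMSO vehicle as baseline. Morphology-based cytotoxicity flagged yes/no.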

Read-out in experiment [7]: Cytochrome P450 2C9 (Homo sapiens) (UniProt P11712)
Kind of experiment: CLD_CYP2C9_24hr: CellzDirect (CLD) Gene Expression Assay for xenobiotic metabolism (CYP2C9) at 24 hours (AID 2283688). In outline: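 Induction of CYP2C9 mRNA was quantified by quantitative nuclease protection assay (chemiluminescence), gain of signal versus 0.2% DMSO vehicle, 24 h after dosing. Human primary hepatocytes (two donors) received fresh chemical daily at multiple concentrations; morphology-based cytotoxicity flagged yes/no.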

Read-out in experiment [8]: Cytochrome P450 3A4 (Homo sapiens) (UniProt P08684)
The experiment is described as follows: CLD_CYP3A4_24hr: CellzDirect (CLD) Gene Expression Assay for xenobiotic metabolism (CYP3A4) at 24 hours (AID 2283689). Put shortly: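 CYP3A4 mRNA induction read by quantitative nuclease protection (chemiluminescence) 24 hr after dosing. Cultured human hepatocytes (two donor preparations) treated daily, vehicle 0.2% DMSO; phase-contrast morphology annotates cytotoxicity.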

Read-out in experiment [9]: sulfotransferase (SULT2A), SULT2A1 (gene 6822)
The experiment is described as follows: CLD_SULT2A_24hr: CellzDirect (CLD) Gene Expression Assay for sulfotransferase (SULT2A) at 24 hours (AID 2283694).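 On AC50: potency for increased SULT2A1 mRNA level as induction over DMSO baseline.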 In outline: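 mRNA is measured by qNPA: probe hybridisation, S1 nuclease digestion, chemiluminescence, in lysates from human primary hepatocytes harvested 24 h after daily dosing. Vehicle was 0.2% DMSO. Phase-contrast microscopy flagged cytotoxicity (yes/no).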

Read-out in experiment [10]: glucuronosyltransferase (UGT1A1), UGT1A1 (gene 54658)
Kind of experiment: CLD_UGT1A1_24hr: CellzDirect (CLD) Gene Expression Assay for glucuronosyltransferase (UGT1A1) at 24 hours (AID 2283696). In outline:
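UGT1A1 transcript induction was measured by quantitative nuclease protection assay (chemiluminescence) in human hepatocyte cultures 24 h after daily fresh dosing, with 0.2% DMSO as vehicle and baseline.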

Read-out in experiment [11]: Cytochrome P450 3A4 (Homo sapiens) (UniProt P08684)
The experiment is described as follows: CLD_CYP3A4_48hr: CellzDirect (CLD) Gene Expression Assay for xenobiotic metabolism (CYP3A4) at 48 hours (AID 2283698). Put shortly: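 CYP3A4 induction read by qNPA chemiluminescence after 48 h, with fresh dosing solutions on consecutive days, in cultured human hepatocytes (two donors). Vehicle 0.2% DMSO as baseline; microscopy-based cytotoxicity annotated yes/no alongside data.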

Read-out in experiment [12]: ABC Transporter (ABCB11), ABCB11 (gene 8647)
Kind of experiment: CLD_ABCB11_48hr: CellzDirect (CLD) Gene Expression Assay for ABC Transporter (ABCB11) at 48 hours (AID 2283697). Put shortly: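 Induction of ABCB11 mRNA relative to 0.2% DMSO, measured at 48 h by qNPA chemiluminescence. Cultured human hepatocytes (two donors) received fresh dosing solutions at several concentrations on two consecutive days.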

Read-out in experiment [13]: xenobiotic metabolism (CYP1A2), CYP1A2 (gene 1544)
The experiment is described as follows: CLD_CYP1A2_24hr: CellzDirect (CLD) Gene Expression Assay for xenobiotic metabolism (CYP1A2) at 24 hours (AID 2283683). Put shortly: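 CYP1A2 mRNA induction measured by quantitative nuclease protection (chemiluminescent) in human primary hepatocytes 24 h after multi-concentration chemical dosing with daily fresh solutions. DMSO (0.2%) baseline; positive-direction fitting; morphology-based cytotoxicity noted.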

Read-out in experiment [14]: Cytochrome P450 2C19 (Homo sapiens) (UniProt P33261)
The experiment is described as follows: CLD_CYP2C19_24hr: CellzDirect (CLD) Gene Expression Assay for xenobiotic metabolism (CYP2C19) at 24 hours (AID 2283687).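 Further: activity means mRNA induction above DMSO vehicle baseline.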 Put shortly: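 CYP2C19 mRNA was quantified by qNPA chemiluminescence after 24 h of daily dosing of cultured human primary hepatocytes from two donors; vehicle was 0.2% DMSO, and increases over DMSO baseline were fitted.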

Experiment [15] can be described thus: CLD_ACTIN_6hr: CellzDirect (CLD) Gene Expression Assay for Baseline Control (Actin) at 6 hours (AID 2283676).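 Further: active means increased actin mRNA relative to DMSO vehicle.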 In outline:
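Baseline actin transcript level measured by qNPA (S1 nuclease protection, chemiluminescence) in human hepatocyte cultures 6 h after chemical exposure; 0.2% DMSO vehicle as reference, cytotoxicity noted from morphology.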

Read-out in experiment [16]: ABC Transporter (ABCB1), ABCB1 (gene 5243)
Kind of experiment: CLD_ABCB1_48hr: CellzDirect (CLD) Gene Expression Assay for ABC Transporter (ABCB1) at 48 hours (AID 2283695). Put shortly:
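ABCB1 mRNA was measured by quantitative nuclease protection assay (chemiluminescence) 48 h after dosing. Human hepatocyte cultures from two separate donors received fresh dosing solutions daily for two days, with 0.2% DMSO as vehicle. Positive-direction fit against DMSO.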

Chain of Broad substrate specificity ATP-binding cassette transporter ABCG2 (Homo sapiens) (Q9UNQ0 whole entry, looked up): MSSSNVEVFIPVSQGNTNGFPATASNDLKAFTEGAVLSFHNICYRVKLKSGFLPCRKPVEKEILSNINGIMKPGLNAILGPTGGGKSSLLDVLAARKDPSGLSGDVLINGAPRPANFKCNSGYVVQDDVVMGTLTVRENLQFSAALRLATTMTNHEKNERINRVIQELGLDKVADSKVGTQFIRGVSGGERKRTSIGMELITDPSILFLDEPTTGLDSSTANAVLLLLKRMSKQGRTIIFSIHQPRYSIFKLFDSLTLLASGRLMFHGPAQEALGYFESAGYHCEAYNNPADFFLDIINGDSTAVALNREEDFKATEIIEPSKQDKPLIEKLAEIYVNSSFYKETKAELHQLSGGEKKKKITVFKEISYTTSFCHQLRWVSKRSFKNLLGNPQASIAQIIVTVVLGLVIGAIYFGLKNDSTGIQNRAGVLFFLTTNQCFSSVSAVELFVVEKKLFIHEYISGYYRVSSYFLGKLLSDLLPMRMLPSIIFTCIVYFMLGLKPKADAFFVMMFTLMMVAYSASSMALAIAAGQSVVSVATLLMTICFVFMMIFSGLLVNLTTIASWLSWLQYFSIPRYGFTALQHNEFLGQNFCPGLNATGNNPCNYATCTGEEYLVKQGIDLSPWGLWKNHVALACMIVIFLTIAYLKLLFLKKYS
Chain of Cytochrome P450 2C19 (Homo sapiens) (P33261 whole entry, looked up): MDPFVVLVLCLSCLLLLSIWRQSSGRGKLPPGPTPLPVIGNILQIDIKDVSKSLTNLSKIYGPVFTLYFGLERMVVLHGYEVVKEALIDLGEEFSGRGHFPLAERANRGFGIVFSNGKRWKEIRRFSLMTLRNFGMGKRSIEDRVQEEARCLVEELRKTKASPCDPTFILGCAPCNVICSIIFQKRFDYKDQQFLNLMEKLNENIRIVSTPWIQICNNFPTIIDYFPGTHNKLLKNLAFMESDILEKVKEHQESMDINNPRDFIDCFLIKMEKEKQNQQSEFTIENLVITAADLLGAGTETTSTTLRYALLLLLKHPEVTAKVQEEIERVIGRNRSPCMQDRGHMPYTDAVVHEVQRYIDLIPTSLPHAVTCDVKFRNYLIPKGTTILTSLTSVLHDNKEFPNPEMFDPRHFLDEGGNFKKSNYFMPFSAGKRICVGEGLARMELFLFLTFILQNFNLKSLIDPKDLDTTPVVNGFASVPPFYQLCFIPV
Chain of Cytochrome P450 3A4 (Homo sapiens) (P08684 whole entry, looked up): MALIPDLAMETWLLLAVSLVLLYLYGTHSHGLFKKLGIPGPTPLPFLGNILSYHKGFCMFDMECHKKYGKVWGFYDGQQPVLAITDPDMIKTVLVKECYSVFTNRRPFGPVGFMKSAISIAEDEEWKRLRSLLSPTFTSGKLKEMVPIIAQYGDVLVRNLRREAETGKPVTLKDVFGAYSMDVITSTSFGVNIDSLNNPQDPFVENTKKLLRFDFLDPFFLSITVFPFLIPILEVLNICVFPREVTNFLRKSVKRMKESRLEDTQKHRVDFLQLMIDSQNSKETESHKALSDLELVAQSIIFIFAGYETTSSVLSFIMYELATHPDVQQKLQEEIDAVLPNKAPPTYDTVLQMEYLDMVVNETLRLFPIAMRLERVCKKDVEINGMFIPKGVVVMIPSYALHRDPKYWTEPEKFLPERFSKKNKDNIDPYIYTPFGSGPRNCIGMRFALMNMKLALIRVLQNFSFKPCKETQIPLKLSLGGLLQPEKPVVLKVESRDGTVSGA

Consider `CCOc1nc(F)cc2nc(S(=O)(=O)Nc3c(Cl)cccc3Cl)nn12`, for which the AC50 (usually the concentration at which the activity in the assay is half-maximal) in experiment [1] was 14.4 µM (active); in [6], 6.27 µM (active); in experiment [8], 2.93 µM (active); in experiment [9], 5.51 µM (active); in experiment [11] it was 3.13 µM (active). Moreover, the molecule was classed as inactive in experiment [2], in experiment [3], in experiment [4], in experiment [5], in experiment [7] and in experiment [10].

As for `CCOP(=S)(OCC)Oc1nc(Cl)n(C(C)C)n1`, the half-maximal activity concentration (AC50) was 0.511 µM (active) in experiment [1]; 57200 nM (active) in [3]; 0.677 µM (active) in experiment [8]; 0.652 µM (active) in [10]; 2.52 µM (active) in [11]. For the same molecule, the molecule was classed as inactive in experiment [5], in experiment [7] and in experiment [9].

Regarding `COC(=O)NC(=S)Nc1ccccc1NC(=S)NC(=O)OC`, the AC50 is 4.73 µM (active) in experiment [1]; 486 nM (active) in [3]; 7.45 µM (active) in experiment [6]; 3.97 µM (active) in [8]; 3.45 µM (active) in experiment [11]. In addition, the call in experiment [2], in experiment [5], in experiment [7], in experiment [9], in [10] and in [12] was inactive.

As for `COc1cc(Cl)c(OC)cc1Cl`, the results for the AC50 in experiment [1] and in [6] were 0.618 µM (active) and 0.598 µM (active), respectively. Further, the outcome in [13], in experiment [5], in experiment [14], in experiment [7], in [8] and in experiment [9] was inactive. In addition, in experiment [10], the molecule was called inactive.

Turning to `Cc1cc(C)nc(Nc2ccccc2)n1`, the AC50 is 0.994 µM (active) in [1] and 1.78 µM (active) in [8]. The result in [3], in experiment [9], in [10] and in [11] was inactive.

With `N#CN=C1SCCN1Cc1ccc(Cl)nc1`, the molecule was called inactive in experiment [1], in experiment [2], in experiment [3], in [5], in experiment [14] and in experiment [7]. The molecule was classed as inactive in experiment [10] and in experiment [12]. Besides, the AC50 in [8] is 10.9 µM (active).

For `Cc1c(COC(=O)[C@@H]2[C@H](/C=C(\Cl)C(F)(F)F)C2(C)C)cccc1-c1ccccc1`, the AC50 in [1] is 4.27 µM (active); in experiment [3] it was 623 nM (active); in experiment [13] it was 32.2 µM (active); in [8] it was 6.84 µM (active); in experiment [10], 20 µM (active); in experiment [11], 4.01 µM (active). Besides, the call in [5], in [14] and in experiment [7] was inactive.

Turning to `O=C1C2CC=CCC2C(=O)N1SC(Cl)(Cl)Cl` (centres undefined), the result in experiment [15], in [13], in experiment [5], in experiment [14], in experiment [7] and in experiment [12] was inactive. In addition, the AC50 in [3] is 1960 nM (active).

As to `CN/C(=N\[N+](=O)[O-])NCc1cnc(Cl)s1`, the molecule was classed as inactive in experiment [3].

With `CCOC(=O)C(C)OC(=O)c1cc(Oc2ccc(C(F)(F)F)cc2Cl)ccc1[N+](=O)[O-]` (centres undefined), the concentration at half-maximal activity (AC50) in experiment [1] is 7.3 µM (active); in [3], 190 nM (active); in [13], 4.61 µM (active); in experiment [8] it was 3.19 µM (active); in experiment [9] it was 3.51 µM (active); in experiment [10] it was 2.46 µM (active). Moreover, the molecule was called inactive in experiment [2] and in experiment [5].

For the molecule `CCN(CC)C(=O)C(C)Oc1cccc2ccccc12` (centres undefined), the half-maximal activity concentration (AC50) in [1] is 0.317 µM (active). The molecule was classed as inactive in [3], in experiment [6], in experiment [14], in [7], in experiment [8] and in experiment [9]. Moreover, the result in experiment [10] was inactive.

With `CO/N=C(/C1=NOCCO1)c1ccccc1Oc1ncnc(Oc2ccccc2Cl)c1F`, the outcome in experiment [15], in experiment [5], in [6], in experiment [7], in [8] and in [9] was inactive. In experiment [12], the outcome was inactive. Moreover, the AC50 in experiment [3] was 182 nM (active).

For the molecule `Nc1cnn(-c2ccccc2)c(=O)c1Cl`, the molecule was called inactive in experiment [1], in [3], in [5], in [6], in experiment [7] and in [10]. Also, the molecule was called inactive in experiment [11].

Consider `CC(C)Oc1cccc(NC(=O)c2ccccc2C(F)(F)F)c1`, for which the AC50 in experiment [1] is 3.68 µM (active); in experiment [3], 15900 nM (active); in experiment [13] it was 20 µM (active); in experiment [6], 4.95 µM (active). Besides, the molecule was classed as inactive in experiment [2], in experiment [4], in [5], in experiment [14], in experiment [7] and in [9]. In addition, the molecule was classed as inactive in experiment [10].

For `O=c1n(Cl)c(=O)n(Cl)c(=O)n1Cl`, the molecule was called inactive in [1], in experiment [2], in experiment [3], in experiment [14], in [7] and in experiment [8]. Further, the molecule was classed as inactive in experiment [9], in experiment [16], in experiment [10] and in experiment [12]. In addition, the half-maximal activity concentration (AC50) in experiment [13] is 3.33 µM (active).

On to `CC(C)N1C(=O)c2ccccc2NS1(=O)=O`, for which the molecule was classed as inactive in experiment [15], in [2], in [3], in [5], in [14] and in experiment [8]. In addition, the molecule was called inactive in experiment [10] and in [11].

On to `Nc1c(Cl)c(Cl)nc(C(=O)O)c1Cl`, for which the outcome in experiment [15], in experiment [2], in experiment [3], in experiment [4], in [5] and in experiment [6] was inactive. The molecule was classed as inactive in [14], in [7], in [8], in experiment [9], in experiment [10] and in [11].
